Records with an inconclusive call do not appear. Where a call stands in place of a potency, no number is given. Unmarked numbers belong to inactive results. Calls of active or inactive are those of the source. Calls come from the whole dose curve; as a rule, active = well fitted cell-killing curve with a large enough effect; inconclusive = small, poorly fitted or top-dose-only effect, or effect the other way; inactive = no such curve, though single readings can be large or run the other way.
Tests used:
[1] = Viability qHTS for spleen associated tyrosine kinase inhibitor (SYKi) naive MV4-11 cells (AID 1963823); note: nearly all actives have a fitted effect of over 40% in size
Procedure, shortened: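 Cells: MV4-11, SYK inhibitor naive, 500 per well. Treatment: library compounds, 72 hr, 37 C, 5% CO2. Read-out: CellTiter-Glo luminescence after 10 min RT.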

[2] = Viability qHTS for spleen associated tyrosine kinase inhibitor (SYKi) drug resistant MV4-11 cells (AID 1963824); note: nearly all actives have a fitted effect of over 35% in size
Procedure, shortened: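 CellTiter-Glo luminescence, read 10 min after reagent addition, reports viability after a 72 hr compound exposure. Cells are an MV4-11 line made resistant to SYK inhibition, seeded at 500 per well onto compound-containing plates.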
Potency is the fitted concentration of half-maximal effect.

| SMILES | Potency [1] | Potency [2] | viability (% of control) [1] | viability, % of control [2] |
| --- | --- | --- | --- | --- |
| COC(=O)c1cc(OC)c(O[C@@H]2O[C@@H](C)[C@H](O)[C@@H](O)[C@H]2O)c(OC)c1 | inactive | inactive | – | – |
| C=CCc1ccc(O[C@@H]2O[C@H](CO[C@@H]3O[C@@H](C)[C@H](O)[C@@H](O)[C@H]3O)[C@@H](O)[C@H](O)[C@H]2O)cc1 | inactive | inactive | – | – |
| C=CC(=O)N1CCCN(c2cc(NCCC(=O)O)nc(-c3ccccn3)n2)CC1 | inactive | inactive | – | – |
| [O-][n+]1cccc(-c2nc3c(Cl)cccc3cc2[C@@H](Nc2ncnc3cccnc23)C(F)(F)F)c1 | 4.17 µM (active) | 13.2 µM (active) | – | – |
| CC1(O)CCC2C(C(=O)O)=COC(OC3OC(CO)C(O)C(O)C3OC(=O)/C=C/c3ccc(O)cc3)C21 (stereo not given) | inactive | inactive | – | – |
| CN1CCN(S(=O)(=O)c2ccc(-c3cnc(N)c(C(=O)Nc4cccnc4)n3)cc2)CC1 | 0.893 µM (active) | 0.796 µM (active) | – | – |
| C/C=C/C=C/C=C/C(=O)O[C@@H]1[C@@H](OC)C2=C(C(=O)N(C(C)C(=O)O)C2)[C@@]2(C)CCCC(C)(C)[C@H]12 (stereo not given in full) | inactive | inactive | – | – |
| C[C@@H]1O[C@@H](O[C@H]2[C@H](O)[C@@H](O)[C@H](OC[C@H]3O[C@@H](OC(=O)[C@]45CCC(C)(C)C[C@H]4C4=CCC6[C@@]7(C)C[C@H](O)[C@H](O[C@@H]8O[C@H](CO)[C@@H](O)[C@H](O)[C@H]8O)[C@@](C)(C(=O)O)C7CC[C@@]6(C)[C@]4(C)CC5)[C@H](O[C@@H]4O[C@H](CO)[C@@H](O)[C@H](O)[C@H]4O)[C@@H](O)[C@@H]3O)O[C@@H]2CO)[C@H](O)[C@H](O)[C@H]1O (stereo not given in full) | – | – | 103% [at 9.25 µM] | 87% [at 9.25 µM] |
| CCCCc1nc(C)c(CC(=S)N(C)C)c(=O)n1Cc1ccc(-c2ccccc2-c2nn[nH]n2)cc1 | inactive | inactive | – | – |
| C=C(C)[C@H]1C[C@@H](O)C(=C)CC[C@@H](O)C(=C)[C@@H](O)C1 | inactive | inactive | – | – |
| CC(=O)C1=CCC2C3CCC4CC(O[C@@H]5O[C@H](CO)[C@@H](O[C@@H]6O[C@@H](C)[C@H](O)[C@@H](O)[C@H]6O)[C@H](O)[C@H]5O[C@@H]5O[C@H](CO)[C@@H](O)[C@H](O)[C@H]5O)CCC4(C)C3CCC12C (stereo not given in full) | inactive | inactive | – | – |
| CNc1nc(NCc2ccc(NS(C)(=O)=O)cc2Cl)cc(-c2ccccn2)n1 | 20.6 µM (active) | 23.1 µM (active) | – | – |
| C[C@@H]1O[C@@H](O[C@H]2[C@H](OC(=O)[C@]34CCC(C)(C)C[C@H]3C3=CCC5[C@@]6(C)CC[C@H](O[C@@H]7O[C@H](CO[C@@H]8OC[C@H](O)[C@H](O)[C@H]8O[C@@H]8OC[C@@H](O)[C@H](O)[C@H]8O)[C@@H](O)[C@H](O)[C@H]7O)C(C)(C)C6CC[C@@]5(C)[C@]3(C)C[C@H]4O)O[C@H](CO)[C@@H](O)[C@@H]2O)[C@H](O[C@@H]2O[C@H](CO)[C@@H](O)[C@H](O)[C@H]2O)[C@H](O)[C@H]1O[C@@H]1OC[C@@H](O)[C@H](O[C@@H]2OC[C@@H](O)[C@H](O)[C@H]2O)[C@H]1O (stereo not given in full) | – | – | 93.4% [at 4.97 µM] | 88.9% [at 4.97 µM] |
| C[C@]1(CO)CCC[C@]2(C)C3=C(CCC12)COC3 (stereo not given in full) | inactive | inactive | – | – |
| Nc1ncnc2c1nc(Cl)n2C1O[C@H](CO)[C@@H](O)[C@H]1O (stereo not given in full) | 0.366 µM (active) | 0.146 µM (active) | – | – |
| CC12CCC3c4ccc(OC5OC(C(=O)O)C(O)C(O)C5O)cc4CCC3C1CCC2O (stereo not given) | inactive | inactive | – | – |
| O=C(/C=C\n1cnc(-c2cc(C(F)(F)F)cc(C(F)(F)F)c2)n1)N1CC(F)(F)C1 | 0.366 µM (active) | 0.731 µM (active) | – | – |
| CC1=C(C(=O)OC2OC(COC3OC(CO)C(O)C(O)C3O)C(O)C(O)C2O)C(C)(C)CCC1 (stereo not given) | inactive | inactive | – | – |

| SMILES | Potency [1] | Potency [2] | viability (% of control) [1] | viability, % of control [2] |
| --- | --- | --- | --- | --- |
| CCCCCCCCCCCCC/C=C/[C@@H](O)[C@H](CO)N(C)C | – | – | 70.8% [at 4.97 µM] | 82.6% [at 4.97 µM] |
| CO[C@H]1C=C2C(CC[C@H](O[C@@H]3O[C@H](CO)[C@@H](O)[C@@H](O)[C@H]3O)C2(C)C)[C@]2(C)CC[C@]3(C)C([C@H](C)C(O)C(C=C(C)C)O[C@@H]4O[C@H](CO)[C@@H](O)[C@@H](O)[C@H]4O)CC[C@@]3(C)C12 (stereo not given in full) | – | – | 86.9% [at 9.25 µM] | 90.7% [at 9.25 µM] |
| CCN1CCN(C(=O)N[C@@H](C(=O)N[C@@H]2C(=O)N3[C@@H]2SC(C)(C)[C@@H]3C(=O)O)c2ccccc2)C(=O)C1=O | inactive | inactive | – | – |
| CC1=CC(=O)CC(C)(CO[C@@H]2O[C@H](CO)[C@@H](O)[C@H](O)[C@H]2O)C1(O)/C=C/C(C)=C/C(=O)O (stereo not given in full) | inactive | inactive | – | – |
| COC1=CC(=O)O[C@@H](CCc2ccccc2)[C@@H]1O | inactive | inactive | – | – |
| C[C@@H](O[C@H]1OCCN(Cc2n[nH]nc2CN(C)C)[C@H]1c1ccc(F)cc1)c1cc(C(F)(F)F)cc(C(F)(F)F)c1 | 10.3 µM (active) | 6.51 µM (active) | – | – |
| Brc1ccc([C@H]2CN3CCSC3=N2)cc1 | inactive | inactive | – | – |
| CS(=O)(=O)c1ccccc1N1CCN(c2nc3c(c(=O)[nH]2)CSCC3)CC1 | inactive | inactive | – | – |
| CO/N=C(/C(=O)N[C@@H]1C(=O)N2C(C(=O)O)=C(CSC(=O)c3ccco3)CS[C@H]12)c1csc(N)n1 | inactive | inactive | – | – |
| C[C@@H]1CC[C@]2(C(=O)OC3OC(CO)C(O)C(O)C3O)CC[C@]3(C)C(=CCC4[C@@]5(C)CC[C@H](O)[C@](C)(C(=O)O)C5CC[C@]43C)C2[C@]1(C)O (stereo not given in full) | inactive | inactive | – | – |
| C=CC(=O)N1CCC(C2CCNc3c(C(N)=O)c(-c4ccc(Oc5ccccc5)cc4)nn32)CC1 (stereo not given) | 7.42 µM (active) | 11.8 µM (active) | – | – |
| Cc1ncc(CCCN(C)C)cc1Nc1ncc2c(n1)-c1ccc(C(F)(F)F)cc1NC(=S)C2 | 0.0517 µM (active) | 0.0206 µM (active) | – | – |
| Cc1cc(C)c(-c2csc(NC(=O)c3ccccc3)n2)c(C)c1 | 6.51 µM (active) | 11.6 µM (active) | – | – |
| C=CC1C(O[C@@H]2O[C@H](CO)[C@@H](O)[C@H](O)[C@H]2O)OC=C(C(=O)OC)C1CC(=O)O (stereo not given in full) | inactive | inactive | – | – |
| CC1CCC2C(C)(C)C(O)CCC2(C)C12Cc1c(O)cc3c(c1O2)CN=C3N (stereo not given) | inactive | inactive | – | – |
| CC1(C)C(=O)N2c3ccccc3C(O)(CC(C(=O)O)n3cnc4ccccc4c3=O)C2N1O (stereo not given) | inactive | 0.252 µM (active) | – | – |
| CC(C)(C)S(=O)(=O)c1ccc2nccc(Nc3n[nH]c4ccc(F)cc34)c2c1 | 7.42 µM (active) | 9.34 µM (active) | – | – |

From PubChem BioAssay (NCATS)
